PubChem BioAssay AID1645887 (National Center for Advancing Translational Sciences (NCATS), 2021)
“And” between values parts separate entries of the source, which are not always exact repeats. Equal entries are not always repeated. The campaign covered roughly 16,000 compounds. About 40 (0.2%) were called active. Not shown: some 1% with an inconclusive outcome. The call rests on the fitted dose curve; in most records, active means well fitted activation curve with a large enough effect; inconclusive means small, poorly fitted or top-dose-only effect, or another doubt; inactive means no such curve, though single readings can be large or run the other way. Only a selection was taken, and actives are over-represented in it overall. More than one record can exist for a structure, and the calls need not agree.

What follows are compounds tested against Rap guanine nucleotide exchange factor 4 (Homo sapiens) (UniProt Q8WZA2) (assay: Validation qHTS for agonist of cAMP-regulated guanine nucleotide exchange factor 4 (EPAC2)). Conditions: EPAC2 Rap1B BODIPY-GDP exchange, fluorescence; activation: stronger effect = higher value.
Chain of Rap guanine nucleotide exchange factor 4 (Homo sapiens) (Q8WZA2 whole entry, looked up): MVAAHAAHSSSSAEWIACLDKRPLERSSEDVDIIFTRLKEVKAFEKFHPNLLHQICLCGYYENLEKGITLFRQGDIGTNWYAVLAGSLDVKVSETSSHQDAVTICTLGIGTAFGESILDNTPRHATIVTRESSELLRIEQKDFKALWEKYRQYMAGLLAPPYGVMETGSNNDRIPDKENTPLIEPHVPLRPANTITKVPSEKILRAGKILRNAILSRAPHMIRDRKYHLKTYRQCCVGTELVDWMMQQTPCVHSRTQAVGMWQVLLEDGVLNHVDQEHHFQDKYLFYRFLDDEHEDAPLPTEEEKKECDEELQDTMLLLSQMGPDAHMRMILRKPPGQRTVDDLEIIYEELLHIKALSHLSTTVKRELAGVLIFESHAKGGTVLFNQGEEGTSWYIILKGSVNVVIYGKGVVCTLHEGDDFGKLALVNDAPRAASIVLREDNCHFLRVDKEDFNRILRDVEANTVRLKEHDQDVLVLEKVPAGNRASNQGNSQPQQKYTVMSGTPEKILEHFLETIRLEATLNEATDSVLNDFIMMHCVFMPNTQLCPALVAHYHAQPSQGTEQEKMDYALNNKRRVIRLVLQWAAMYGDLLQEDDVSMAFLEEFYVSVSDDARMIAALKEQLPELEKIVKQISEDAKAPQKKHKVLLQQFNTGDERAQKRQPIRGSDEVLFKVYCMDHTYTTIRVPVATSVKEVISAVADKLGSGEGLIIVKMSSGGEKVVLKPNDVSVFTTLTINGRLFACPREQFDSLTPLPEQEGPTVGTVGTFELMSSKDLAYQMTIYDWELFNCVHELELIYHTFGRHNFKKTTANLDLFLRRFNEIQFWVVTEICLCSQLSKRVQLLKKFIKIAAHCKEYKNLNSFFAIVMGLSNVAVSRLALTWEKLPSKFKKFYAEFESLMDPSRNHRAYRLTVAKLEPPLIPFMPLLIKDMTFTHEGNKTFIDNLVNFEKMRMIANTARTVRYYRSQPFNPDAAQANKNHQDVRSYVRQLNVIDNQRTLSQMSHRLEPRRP
From the text: Principle Investigator: Xiaodong Cheng Ph.D.
The University of Texas Medical Branch, […], TX
In multi-cellular eukaryotic organisms, the effects of cAMP are transduced by two ubiquitously-expressed intracellular cAMP receptors, the classic protein kinase A/cAMP-dependent protein kinase (PKA/cAPK) and the more recently discovered exchange protein directly activated by cAMP/cAMP-regulated guanine nucleotide exchange factor (EPAC/cAMP-GEF). Both PKA and EPAC are ubiquitously expressed in all tissues, and an increase in intracellular cAMP levels will lead to the activation of both PKA and EPAC. Therefore, careful dissections of the individual role and relative contribution of EPAC and PKA within the overall cAMP signaling in various model systems are critical for further elucidating the mechanism of cAMP signaling. To date no EPAC-specific antagonists and agonist, as well as isoform-specific agonists have been reported, and developing EPAC-specific pharmacological probes to determine the physiological functions that EPAC play in the overall cAMP-mediated signaling remains a major challenge within the research field. Furthermore, identified regulators of EPAC may lead to new mechanism-based therapeutic strategies specifically targeting the EPAC / cAMP-signaling components as EPAC has been implicated to play important roles in major human pathological conditions such as diabetes, heart disease, and cancer.
This qHTS will be used to screen the Molecular Libraries Small Molecule Repository (MLSMR) as a concentration-titration series using the NCGC unique quantitative screening (qHTS) platform to find activators for EPAC1. In addition, this assay will also be used as a counterscreen for the EPAC2 qHTS. This fluorescent based assay is developed and validated for EPAC1 that measures exchange using EPAC effector Rap1 complex with BODIPY-GDP, a GDP analog with a tethered fluorophores. Activators are identified by monitoring the change in fluorescence signal as the exchanged free BODIPY-GDP has a reduced fluorescence compared to Rap1-bound BODIPY-GDP. Increase in signal (activation) is the desired outcome for the EPAC1 agonist while no activity in this assay is desired for the EPAC2 agonist counterscreen.
[1] de Rooij, J., Zwartkruis, F. J., Verheijen, M. H., Cool, R. H., Nijman, S. M., Wittinghofer, A., and Bos, J.L. (1998) Nature 396, 474-477.
Briefly, three uL of reagents (100 nM EPAC2, 250 nM RAP1B-BODIPY-GDP, 50 uM GDP) were dispensed into a 1536-well Greiner black solid-bottom medium binding assay plate. Controls and test compounds (23 nL) were transferred to the plate via a Kalypsys pin tool equipped with a 1536-pin array. The plates were centrifuged at 1,000 rpm for 15 seconds followed by 5 minute incubation at room temperature. The assay plates were read at 5 minute intervals for 30 minutes in the ViewLux plate reader using 480nm excitation and 540nm emission filters. The results were normalized to the agonist positive control of 6.5 mM cAMP.
On the % scale 0 is the no-effect control and ±100 the full control effect; potency means the concentration at half of the fitted maximal effect.
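Wherever activation is given: exchange makes BODIPY-GDP fluorescence drop when released from Rap1B; series mostly up to about 150 µM.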

`O=C1OC2(c3cc(Br)c(O)cc3Oc3c2cc(Br)c(O)[c]3[Hg])c2ccccc21` (configuration not stated) was tested. Which Potency did it give?
Its Potency is 3.98 µM (active).

How did the activation turn out when `CN1C2CC(OC(=O)C(CO)c3ccccc3)CC1C(O)C2` (configuration not stated) was run?
The activation was -0.713% (inactive).

`CN1CCC2(CC1)CCN(C(=O)c1ccco1)CC2` was tested. Which activation did it give?
Its activation is 1.62% (inactive).

`[O]=[Cd]` was tested. Which activation did it give?
The activation was -0.16% (inactive).

With `NC(N)=NCCCCCCCCCCN=C(N)N` as the compound, how does the activation read?
Its activation is -12% (inactive) and 0.499% (inactive).

With `C[C@H]1[C@@H]2Cc3ccc(O)cc3[C@@]1(C)CCN2C` as the compound, how does the activation read?
The activation was -8.04% (inactive).

For `CC(C)(C)c1cc(O)ccc1O`, which Potency is on record?
The Potency was 56.2 µM (active).

And the activation?
Its activation is -17% (inactive).

How did the activation turn out when `Nc1ccc(N=Nc2ccccc2)cc1` was run?
The activation was -19.5% (inactive).

`CCOC(=O)[C@]12Cc3c(cc(OC)c(OC)c3OC)[C@H]1N(Cc1ccccc1)C(=O)c1ccccc12` was tested. Which activation did it give?
The activation was -19.3% (inactive).

For `CCN1C[C@]2(COC)CC[C@H](OC)[C@@]34C5C[C@@H]6[C@@H](OC)C[C@@]7(OCO[C@@]7([C@@H](O)C23)[C@@H]14)C5[C@H]6OC` (some centres not stated), which activation is on record?
Its activation is -3.22% (inactive).

`CC(C)C[C@H](NC(=O)[C@H](Cc1ccccc1)NC(=O)CNC(=O)[C@H](CO)NC(=O)[C@@H](N)Cc1ccc(O)cc1)C(=O)N[C@H](C(=O)O)[C@H](C)O` was tested. Which activation did it give?
The activation was 9.65% (inactive).

How did the activation turn out when `O=C1/C(=C/c2ccc(N(CCCl)CCCl)cc2)Cc2ccccc21` was run?
Its activation is -1.94% (inactive).

For `COc1cc(C[C@@H](C)N)c(OC)cc1C`, which activation is on record?
Its activation is -5.23% (inactive).

How did the Potency turn out when `CC1=NCCc2c1[nH]c1cc(O)ccc21` was run?
Its Potency is 100 µM (active).

`CC1(C)C(O)CC(=O)[C@]2(C)C1CC(=O)[C@]1(C)C2CC[C@@]2(C)C(c3ccoc3)OC(=O)C3O[C@@]321` (some centres not stated) was tested. Which activation did it give?
The activation was -10.4% (inactive).

`COc1ccc2[nH]cc(CCN(C(C)C)C(C)C)c2c1` was tested. Which activation did it give?
The activation was -8.55% (inactive).

How did the activation turn out when `COc1ccc2c3c([nH]c2c1)C(C)=NCC3` was run?
The activation was 23% (inactive) and -2.23% (inactive) and 8.55% (inactive).

For `c1cnc(N2CC3(CCNCC3)C2)nc1`, which activation is on record?
The activation was 2.58% (inactive).

How did the activation turn out when `CN1CCCC2(CCN(C(=O)c3ccco3)CC2)C1` was run?
Its activation is 0.865% (inactive).

Which activation does the source give for `NCC(O)c1cccc(O)c1` (configuration not stated) here?
The activation was -5.63% (inactive).

Which results are given for `CC1=NN=C(c2ccc(N)cc2)c2cc3c(cc2C1)OCO3`?
Potency: 89.1 µM (active); activation: -34.2% (inactive)

With `C[C@]12CCC3C(CC[C@H]4C[C@H](O)CC[C@]34C)[C@@H]1CC[C@@H]2C(=O)CO` (some centres not stated) as the compound, how does the activation read?
Its activation is -7.64% (inactive).

Which activation does the source give for `Cc1cc(O)ccc1Cl` here?
Its activation is -10.1% (inactive) and -9.14% (inactive).

For `O=c1[nH]cc(N(CCCl)CCCl)c(=O)[nH]1`, which Potency is on record?
Its Potency is 100 µM (active).

Which activation does the source give for `O=S(=O)(O)c1cc(O)ccc1O` here?
The activation was -9.91% (inactive).
